The list is not random: actives were taken first. Their share in the collection is about 19%.
HT1080 IDH1KD tx = qHTS for induction of synthetic lethality in tumor cells producing 2HG: qHTS for the HT-1080-IDH1KD cell line | HT-1080 IDH1 knockdown viability, ATP luminescence, 48 h | Potency, µM (top dose mostly 46.1 µM), for the others: top-dose activity, negative = toxicity, hits mostly cytotoxic | 2% of 360,000 active | AID 686971, 2013;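 further: potency means the concentration at half of the fitted maximal effect; 0% = DMSO wells and -100% = cell-free medium wells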
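% activity derives from luminescence (CellTiter-Glo), normalised to DMSO and no-cell wells. HT-1080-IDH1KD cells, 750/well, had 48 h compound exposure at 37 °C.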
TDP1 cell CPT = qHTS for Inhibitors of human tyrosyl-DNA phosphodiesterase 1 (TDP1): qHTS in cells in presence of CPT. 12% of 420,000 active. Potency, µM (top dose mostly 46.2 µM), for the others: top-dose activity change, negative = growth inhibition, usual class: inhibitors. chicken DT40 Tdp1-/-;hTDP1 cells + 20 nM CPT, ATP luminescence, 48 h. AID 686979, 2013; further: potency means the concentration at half of the fitted maximal effect; nearly all actives have a fitted effect of over 55% in size
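Cell growth measured by CellTiter-Glo luminescence after a minimum 48 h, 37 C compound exposure with 20 nM CPT in Tdp1-knockout DT40 cells stably expressing hTDP1, seeded 400/well; qHTS titration format.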
IL-1B inflam inh = qHTS for Inhibitors of Inflammasome Signaling: IL-1-beta AlphaLISA Primary Screen; THP-1 LPS/ATP IL-1B secretion, AlphaLISA, 16 h; active compounds read low; activity change, % at 57.5 µM; 4.7% of 360,000 active; AID 743279, 2014; in the data active means activity change below about -50%; inconclusive means mostly about -30% to -49%
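Secreted IL-1B measured by AlphaLISA bead assay after 16 h compound exposure of THP-1 cells; compounds (final up to 57.5 uM) added 1 h before LPS (250 ng/mL) and ATP (1.25 mM) stimulation; lower signal means less secretion.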
HT1080-NT tox = qHTS for induction of synthetic lethality in tumor cells producing 2HG: qHTS for the HT-1080-NT fibrosarcoma cell line | 1.6% of 360,000 active | Potency, µM (series often up to 46.1 µM), for inactives: at the top dose activity, negative = less viability, hits mostly cytotoxic | HT-1080-NT fibrosarcoma viability, CellTiter-Glo ATP luminescence, 48 h;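 further: NT is the 2HG producing partner of a matched IDH1 knockdown line; potency means the concentration at half of the fitted maximal effect; 0% = DMSO-treated cells and -100% = media-only wells without cells; nearly all actives have a fitted effect of over 55% in size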
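Fibrosarcoma NT cells, 750 per well in 5% FBS RPMI, were exposed to compound for 48 hours. Viability: CellTiter-Glo luminescence.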
DT40 TDP1 no CPT = qHTS for Inhibitors of human tyrosyl-DNA phosphodiesterase 1 (TDP1): qHTS in cells in absence of CPT; Potency, µM (titrated, usually from 46.2 µM), for the others: at the highest dose activity change, negative = growth inhibition, actives largely listed as inhibitors; AID 686978, 2013; DT40 Tdp1-/- hTDP1 cells, no CPT, ATP luminescence, 48 h; 15% of 420,000 active; further: potency means the concentration at half of the fitted maximal effect; nearly all actives have a fitted effect of over 55% in size
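No-CPT arm: Tdp1-/-;hTDP1 DT40 cells (400/well) plus compounds, incubated ≥48 hr at 37 °C. Readout CellTiter-Glo luminescence.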
* = called active by the depositor; ? = inconclusive; / = no result given. Unless noted, the call rests on the fitted dose curve; in most records, active means well fitted curve in the direction sought with a large enough effect; inconclusive means small, poorly fitted or top-dose-only effect, or another doubt; inactive means no such curve, though single readings can be large; an effect the other way counts as inactive or inconclusive. Unless noted, on the % scale 0 is the no-effect control and ±100 the full control effect.

SMILES | HT1080 IDH1KD tx | TDP1 cell CPT | IL-1B inflam inh | HT1080-NT tox | DT40 TDP1 no CPT
COc1ccc(C(=O)Nc2ccc(-c3nc4ncccc4o3)cc2C)cc1Br | / | 10µM* | / | / | ?
CC(=C/c1ccccc1)/C=N/n1c(-c2ccncc2)n[nH]c1=S | 13% | ? | 48 | 5% | 16µM*
COc1ccc(Br)cc1CNC(=O)c1ccc2c(c1)N(C)CCS2 | -1% | 23µM* | -13 | -7% | ?
CCN(CC)S(=O)(=O)c1ccc2c(c1)N(CC(=O)NCCCN1CCN(c3ccccc3F)CC1)C(=O)CO2 | / | 23µM* | / | / | ?
Cc1cc(C(=O)N/N=C/c2c(C)[nH]c3ccccc23)n[nH]1 | 0% | 16% | -7 | -8% | -20%
Cc1c(C(=O)OC(C)C)sc(NC(=O)c2cnccn2)c1C(=O)OC(C)C | 0% | -13% | 55 | -2% | 9%
COc1cc(NC(=O)C2CCCN(S(=O)(=O)c3cccc4nsnc34)C2)cc(OC)c1 (stereo not given) | -12% | ? | -4 | -4% | 21µM*
Cn1nnc2cc(NC(=O)Nc3cccc(C(F)(F)F)c3)ccc21 | 25% | -6% | ? | 14% | 10%
C=C(C)COc1ccc(-c2n[nH]c(C)c2Oc2ccccc2OC)c(O)c1 | ? | 15µM* | -30 | ? | ?
CC[C@@H]1CC=C[C@H]2[C@H]1C(=O)N(Cc1ccccc1)[C@H]2c1ccoc1 | ? | 16µM* | -107* | ? | 15µM*
CCOC(=O)CSc1nc(N)c(C#N)cc1C#N | -7% | -28% | ? | 2% | 16µM*
CC(C)(C)C(=O)Nc1cccc(-c2ncon2)c1 | 16% | 0% | 0 | -1% | -9%
CC(C)c1cc(C(=O)N2CCN(C(c3ccccc3)c3ccccc3)CC2)no1 | -11% | ? | -29 | 0% | ?
COC(=O)c1ccc(-c2c(-c3ccccc3)ncc3cc(F)ccc23)cc1 | -14% | 13µM* | 45 | 0% | 26µM*
COc1ccccc1-c1ccc2c(c1)C(C)(Cc1ccc(F)c(Cl)c1)C(=O)N2 (stereo not given) | ? | ? | -23 | ? | ?
CN(C)S(=O)(=O)c1ccc(N2CCCC2)c(C(=O)NCC2COc3ccccc3O2)c1 (stereo not given) | 0% | -41% | -1 | -4% | ?
COC(=O)c1sc(NC(=O)CSc2nnnn2-c2cccc(OC)c2)nc1C | -11% | -12% | 11 | -17% | -18%
Cc1[nH]c2ccccc2c1C(=O)CN1CCN(C/C=C/c2ccccc2)CC1 | ? | ? | ? | 23µM* | 18µM*
Cc1nn(Cc2c(F)c(F)c(F)c(F)c2F)c(C)c1NC(=O)c1nn(C)c(C)c1Br | -2% | ? | 0 | 8% | ?
CN(c1ncnc2onc(-c3cccc(Cl)c3)c12)C1CCCCC1 | / | ? | / | / | 23µM*
COc1cccc(NC(=O)CSc2nc(=O)n(Cc3ccncc3)c3c2CCC3)c1 | / | 6% | / | / | -10%
CC(C)NC(=O)CSc1cn(CC(=O)N2CCCCCC2)c2ccccc12 | / | -13% | / | / | -21%
S=C(NCC1CCCO1)N1CCc2ccccc2C1 (stereo not given) | -7% | -14% | 50 | 1% | 3%
CCN(CCCNC(=O)Cn1ncc2c([nH]c3ccc(C)cc32)c1=O)Cc1ccccc1 | 10% | ? | -27 | 0% | 16µM*
Cc1ccc(-n2nc3c(N4CCC(C(=O)NCCC(C)C)CC4)nnc(C)c3c2C)cc1 | / | 16µM* | / | / | ?
SMILES | HT1080 IDH1KD tx | TDP1 cell CPT | IL-1B inflam inh | HT1080-NT tox | DT40 TDP1 no CPT
CC(=O)c1ccc(NC(=O)c2ccc(CSc3ccccc3)o2)cc1 | 0% | 16µM* | ? | 4% | ?
COc1ccccc1N(C)C | / | -2% | / | / | 3%
CC(C)c1ccc(NC(=O)Cc2ccc(NC(=O)N3CCCCc4ccccc43)cc2)cc1 | / | 18µM* | / | / | 21µM*
CCOC(=O)c1ccccc1NC(=O)CSc1ncc2c(n1)-c1ccccc1N(CC)S2(=O)=O | / | ? | / | / | 16µM*
Cc1ccc(Cn2cc(CCC(=O)O)c3ccccc32)cc1 | 6% | -7% | 33 | 6% | 12%
CCc1ccc(OCC(=O)Nc2ccc3oc(-c4ccc(OC)cc4)nc3c2)cc1 | / | ? | / | / | -27%
C=CC[C@H](CC(=O)N[C@H](CO)Cc1ccccc1)C(=O)N[C@@H](COC(=O)[C@H](CC=C)CC(=O)OC(C)(C)C)Cc1c[nH]c2ccccc12 | ? | 21µM* | -16 | ? | 23µM*
COc1ccc(-c2nc(CN3CCN(Cc4ccccc4)CC3)c(C)o2)cc1 | -7% | 5% | -7 | -9% | -13%
COc1ccccc1NC(=O)C(=O)c1cn(CC(=O)N2CCCC2)c2ccccc12 | -5% | ? | ? | -13% | -29%
CCc1ccc(CN2CCc3nc(Nc4ccc5c(c4)OCCO5)ncc3C2)cc1 | / | ? | / | / | 23µM*
Nc1c(Cl)ncnc1NCCc1ccc(O)cc1 | ? | 13µM* | 7 | ? | 5.8µM*
